From PubChem BioAssay AID1053119 (Broad Institute, 2014)
Potency and affinity values are given separately. Results filed as inconclusive are left out. Unmarked numbers belong to inactive results.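 How the source made its calls: active means signal loss from cell killing with fitted potency at or below twice the top valid dose; inconclusive means flat drop of 30 to 70%, or unreliable curve fit; inactive means opposite direction, flat within 30%, or weaker potency.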

Assay: A549 cell cytotoxicity, dose response, cytotoxicity control, cherry-picks, 26 µM top dose (AID 1053119);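 further: 0% = neutral control wells and -100% = 10 µM mitoxantrone wells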
Conditions: A549 viability, CellTiter-Glo ATP luminescence, 72 h; series mostly up to 26 µM; activity change, negative = cytotoxicity: at the top concentration

Structure (SMILES)	activity change, negative = cytotoxicity
CC(NC(=O)CSc1ccc(S(=O)(=O)N2CCOCC2)cn1)c1ccc(Cl)cc1Cl (configuration not stated)	12.1%
CCOC(=O)C1=C(C)Nc2nc3ccccc3n2C1c1ccncc1 (configuration not stated)	-8.08%
OC(CNC1CCCc2ccccc21)COc1c(Cl)cccc1Cl (configuration not stated)	-13.4%
COCC(=O)Nc1ccc2c(c1)C(=O)N(C)[C@@H]1CC[C@@H](CC(=O)NCc3ccccc3Cl)O[C@@H]1CO2	-6.21% [at 23.5 µM]
CCCc1cc(C(=O)OC)c(NC(=O)CCC(=O)O)s1	-7.87%
COc1ccccc1N(CC(=O)N(CC(C)C)CC(C)C)S(=O)(=O)c1cccs1	-13%
CC(=O)Nc1cccc(-c2ccnc3c2CC(C)(C(=O)Nc2cccc(C(F)(F)F)c2)O3)c1 (configuration not stated)	-20%
CC1CN(C(=O)c2cc3c(=O)n4ccccc4nc3n2C)CC(C)O1 (configuration not stated)	-14.9%
CCCCNC(=O)Nc1nc2ccc(CC)cc2s1	-1.95%
C[C@@H]1CN([C@H](C)CO)C(=O)c2cc(-c3ccccc3)cnc2O[C@H]1CN(C)C(=O)c1cccc(F)c1	-3.54%
COCC(=O)Nc1ccc2c(c1)C(=O)N(C)[C@@H]1CC[C@H](CC(=O)NCc3ccccc3Cl)O[C@@H]1CO2	-3.35%
C[C@H](CO)N1C[C@H](C)[C@H](CN(C)C(=O)Nc2cccc3ccccc23)Oc2c(NC(=O)Nc3ccc(C(F)(F)F)cc3)cccc2C1=O	2.92%
C[C@@H]1CN([C@@H](C)CO)C(=O)c2cc(-c3ccncc3)cnc2O[C@@H]1CN(C)C(=O)Cc1cccnc1	3.71%
NC(=O)C1=C[C@H](c2coc3ccccc3c2=O)C[C@H](OCCCCO)O1	7.67%
COCC(=O)Nc1ccc2c(c1)C(=O)N(C)[C@@H]1CC[C@@H](CC(=O)NCc3ccccc3Cl)O[C@H]1CO2	1.05% [at 23.5 µM]
C[C@@H]1CN([C@@H](C)CO)C(=O)c2cc(-c3ccccc3)cnc2O[C@@H]1CN(C)Cc1ccccc1	-4.5%
COc1ccc(-c2csc(CCn3nc(C)cc3C)n2)cc1OC	-10.7%
COC(=O)C[C@H]1CC[C@H]2[C@@H](COc3ccc(NC(=O)Cc4cccs4)cc3C(=O)N2C)O1	4.07%
Cc1ccc([N+](=O)[O-])cc1NC(=O)CN(C(=O)c1ccccc1Cl)C1CCCCC1	-14%

Structure (SMILES)	activity change, negative = cytotoxicity
CCOC(=O)c1nnn(-c2ccc(OC)cc2)c1N	-2.2%
O=C(Nc1ccccc1F)N1C[C@H]2[C@@H](c3ccccc31)[C@H](CO)N2C(=O)C1CC1	1.68%
C[C@@H]1CN([C@H](C)CO)C(=O)c2cc(NC(=O)C3CCCCC3)ccc2O[C@H]1CN(C)Cc1ccc(-c2ccccc2)cc1	-1.4%
COc1cccc(CNC(=O)CCc2nnc3ccc(NCCCN4CCCC4=O)nn23)c1	-2.93%
C[C@H](O)C#Cc1ccc2c(c1)O[C@H](CN(C)C)[C@H](C)CN([C@@H](C)CO)S2(=O)=O	1.47%
O=C(CC1Nc2ccccc2NC1=O)Nc1ccc2c(c1)OCO2 (configuration not stated)	-10.1%
O=C(CCNS(=O)(=O)c1cccc2nonc12)NC1CCCc2ccccc21 (configuration not stated)	10.4%
C[C@H](CO)N1C[C@H](C)[C@@H](CN(C)Cc2ccc(-c3ccccc3)cc2)Oc2ccc(NC(=O)CCCN(C)C)cc2C1=O	-1.63%
CC(C)CNC(=O)c1coc(=O)c(Br)c1	-7.45%
O=S(=O)(c1ccccc1F)N1CC[C@H]2[C@H](CO)Nc3ccc(-c4cccc(F)c4)cc3[C@H]21	-4.39% [at 23.5 µM]
C[C@H]1CN([C@@H](C)CO)C(=O)c2cc(NC(=O)CCCN(C)C)ccc2O[C@H]1CN(C)Cc1ccc(-c2ccccc2)cc1	6.67%
CN(C)C(=O)c1ccc(-c2ccc3c(c2)[C@@H]2[C@@H](CCN2C(=O)c2ccc(F)cc2)[C@@H](CO)N3C)cc1	-30.3%
CN1c2ccc(-c3ccccc3)cc2[C@@H]2[C@@H](CCN2C(=O)CN2CCOCC2)[C@H]1CO	-3.89% [at 23.5 µM]
CO[C@H]1CN(C)C(=O)c2cc(NC(=O)Nc3ccc(Cl)c(Cl)c3)ccc2OC[C@H](C)NC[C@H]1C	-0.135% [at 8 µM]
COC(=O)c1cn(CC(=O)NCc2ccco2)c2ccccc12	0.072%
CCN1CCN(C(c2ccccc2)c2nnnn2Cc2ccccc2)CC1 (configuration not stated)	-9.25%
C[C@H](O)C#Cc1ccc2c(c1)O[C@H](CN(C)C)[C@@H](C)CN([C@@H](C)CO)S2(=O)=O	4.25%
C[C@@H]1CN([C@H](C)CO)C(=O)c2cc(NC(=O)CCCN(C)C)ccc2O[C@H]1CN(C)Cc1ccc(-c2ccccc2)cc1	-1.25%
